For 36 molecules, Potency, outcome and activity change, negative = inhibition results are on record in PubChem BioAssay (NCATS).

Inconclusive results are not listed. Unmarked numbers belong to inactive results. Activity calls are given as the source filed them. The call rests on the fitted dose curve; in most records, active means well fitted curve in the direction sought with a large enough effect; inconclusive means small, poorly fitted or top-dose-only effect, or another doubt; inactive means no such curve, though single readings can be large; an effect the other way counts as inactive or inconclusive.

Test [1] can be described thus: Confirmatory screen GU Rhodamine qHTS for Zika virus inhibitors qHTS (AID 1347157). Further: potency means the concentration at half of the fitted maximal effect; nearly all actives have a fitted effect of over 70% in size. In a few lines: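 A qHTS format was used, with compound concentrations ranging up to 114 microM. Each compound was preincubated with 25 nM NS2B-NS3 protease, and the substrate was then added at 1.5 microM. Curves were fitted with a 4-parameter Hill model.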
Background: Quantitative high-throughput screening tests each substance at several concentrations.

In test [2] the test system is Zika virus NS2B-NS3 protease (linked construct). Nature of the test: Primary screen NINDS Rhodamine qHTS for Zika virus inhibitors (AID 1347160). Further: nearly all actives have a fitted effect of over 55% in size. Further: potency means the concentration at half of the fitted maximal effect. In a few lines:
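In 10 mM Tris-HCl pH 8.0 containing 0.01% Tween 20, linked NS2B-NS3 protease (25 nM final) is exposed to test compounds for 15 min. Cleavage of 1.5 microM Rhodamine110 substrate is tracked by fluorescence over 15 min.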

The nature of test [3]: Confirmatory screen NINDS Rhodamine qHTS for Zika virus inhibitors (AID 1347161). Further: potency means the concentration at half of the fitted maximal effect; nearly all actives have a fitted effect of over 60% in size. Put shortly:
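qHTS dose-response: 25 nM linked protease, pH 8.0 Tris/Tween buffer, cpd titration, 15 min RT preinc, 1.5 microM Rhod110 peptide, 15 min reaction (~15% conversion), Ex480/Em540; 4-parameter Hill fit.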

The subject of test [4] is Zika virus NS2B-NS3 protease (linked). Kind of test: 384 well plate NINDS AMC confirmatory qHTS for Zika virus inhibitors (AID 1347163). Further: potency means the concentration at half of the fitted maximal effect; nearly all actives have a fitted effect of over 50% in size. In a few lines: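 Linked protease 5/30/60 nM final; cpds up to 1 mM final, ~15 min preinc. Substrate Ac-VKTGKR-AMC 30 microM final. RT, dark, 25 min; FI ex 355/em 460; normalized to no-enzyme/no-inhibitor ctrls.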
For test [5], the system named is Zika virus NS2B-NS3 protease (linked construct). Kind of test: 384 well plate NINDS Rhodamine confirmatory qHTS for Zika virus inhibitors (AID 1347164).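 Further: fluorescence from protease cleavage of Ac-LKRR-rhodamine 110 substrate; potency means the concentration at half of the fitted maximal effect; nearly all actives have a fitted effect of over 65% in size.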 In a few lines:
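Enzyme (final 5/30/60 nM) + cpd (DMSO), ~15 min; add Ac-LKRR-Rd 10 microM final; 25 min RT, dark; FI ex 485/em 538; normalized to no-enzyme, no-inhibitor ctrls; aprotinin intraplate ctrl.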

Test [6] can be described thus: Vero cells viability qHTS for Zika virus inhibitors (AID 1347167). Further: on the % scale 0 is the no-effect control and ±100 the full control effect. Put shortly:
(§1)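 Compounds were tested in concentration series on cells grown in DMEM containing 4% FBS. After 24 to 48 hours, cellular ATP was measured by luminescence with CellTiter Glo.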

A short description of test [7]: HepG2 cells viability qHTS for Zika virus inhibitors (AID 1347168). Further: on the % scale 0 is the no-effect control and ±100 the full control effect. Put shortly:
as §1

Test [8] can be described thus: Tertiary RLuc qRT-PCR qHTS assay for Zika virus inhibitors (AID 1347169). Further: nearly all actives have a fitted effect of over 55% in size. Further: potency means the concentration at half of the fitted maximal effect. On activity change, negative = inhibition: top concentration of the series differs between compounds; on the % scale 0 is the no-effect control and ±100 the full control effect. In a few lines:
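Vero, 1,000 cells/well, o/n 37 C; cpd pinned in DMSO; ZIKV-RLuc Cambodian, MOI 1-2, 48-72 h 37 C; live-cell RLuc substrate, lum read at 1-1.5 h.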
A general note: Real-time PCR tracks product formation cycle by cycle.

Test [9] has as its system Zika virus NS2B-NS3 protease (unlinked complex). Nature of the test: Primary screen GU Rhodamine qHTS for Zika virus inhibitors: Unlinked NS2B-NS3 protease assay (AID 1347159). Further: nearly all actives have a fitted effect of over 60% in size. Further: potency means the concentration at half of the fitted maximal effect. On activity change, negative = inhibition: on the % scale 0 is the no-effect control and ±100 the full control effect. Put shortly:
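Percent inhibition derives from the 15-min fluorescence change (ex 480, em 540 nm), normalized to no-enzyme and no-inhibitor wells. Reactions contained 25 nM NS2B-NS3 complex and 1.5 microM substrate in 10 mM Tris-HCl pH 8.0.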

Turning to `CC(C)CC(c1c(O)c(C=O)c(O)c(C=O)c1O)C1CCC(C)(O)C2CC(C(C)(C)O)CCC12C` (stereo not given), the Potency in test [1] is 3.41 µM (active); in test [2] it was 5.01 µM (active); in [3] it was 3.41 µM (active); in test [4], 50.1 µM (active); in test [5] it was 15.8 µM (active). The result in test [6] and in test [7] was inactive. Besides, the Potency entry in [8] was “inactive”.

For the molecule `c1cc(-c2cc(C3CCNCC3)[nH]n2)ccn1`, in test [9], the Potency result was “inactive”.

Take `CCC[C@H](N[C@@H](C)C(=O)N1[C@H](C(=O)O)C[C@@H]2CCCC[C@@H]21)C(=O)O`: in [9], the Potency entry was “inactive”.

Take `C=C1CCC[C@]2(C)CC[C@@](O)(C(=C)C(=O)O)C[C@@H]12`: the Potency in test [9] is 11.2 µM (active).

As for `O=C(O)c1cccc(CN2C(=O)/C(=C(\c3ccccc3)c3ccc(Cl)cc3)c3ccccc32)c1`, the Potency in test [9] is 1.41 µM (active).

For `C/C1=C\CC(C)(C)/C=C/C/C(C(=O)O)=C/CC1`, the Potency in [9] is 14.1 µM (active).

As to `O=C(OC(C(F)(F)F)C(F)(F)F)N1CCN(Cc2cccc(Oc3ccccc3)c2)CC1`, in test [9], the Potency entry was “inactive”.

Turning to `CC1(C)CC[C@]2(C(=O)O)CC[C@]3(C)C(=CCC4[C@@]5(C)CC[C@H](O[C@@H]6O[C@H](C(=O)O)[C@@H](O)[C@H](O)[C@H]6O)C(C)(C)C5CC[C@]43C)C2C1` (stereo not given in full), the Potency in [1] was 5.84 µM (active); in test [3], 6.55 µM (active); in test [5] it was 2.24 µM (active); in test [8], 9.79 µM (active). In test [2], the Potency result is “inactive”.

With `Cc1ccc(C)c(NC(=O)CNS(=O)(=O)c2ccc3[nH]c(=O)oc3c2)c1`, the Potency entry in test [9] is “inactive”.

For `C=C1CCC2C(C)(C)CC(=O)CC2(C)C1CCC(C)CCO` (stereo not given), the Potency in test [9] was 20 µM (active).

For the molecule `COc1cc2c(c(OC)c1O)C(c1ccc(O)cc1)C1C(=O)OC3C(COC(=O)C1=C2)OC(CO)(OC1OC(COC(=O)/C=C/c2ccc(OC4OC(C)C(O)C(O)C4O)cc2)C(O)C(O)C1O)C3O` (stereo not given), the Potency in test [1] and in [3] was 7.44 µM (active) each time. In addition, the Potency entry in test [8] is “inactive”.

Regarding `CC1=COC(OC2OC(CO)C(O)C(O)C2O)C2C(CO)CC(OC(=O)/C=C/c3ccc(O)cc3)C12` (stereo not given), the Potency entry in test [9] is “inactive”.

Consider `C[C@]12CCC[C@](C)(C(=O)O)C1[C@@H](O)[C@@H](O)C13CC(CCC12)C(CO)(O[C@@H]1O[C@H](CO)[C@@H](O)[C@H](O)[C@H]1O)C3` (stereo not given in full), for which the Potency result in [9] is “inactive”.

`C[C@@H]1[C@H]2[C@H](O[C@@H]3O[C@H](CO)[C@@H](O)[C@H](O)[C@H]3O)OC=C(C(=O)O)[C@H]2C[C@@H]1OC(=O)/C=C/c1ccc(O)cc1`: in [9], the Potency was 31.6 µM (active).

Take `CC1(C)C[C@H](O)C[C@@]2(C)[C@H]1[C@H](O)C=C1COC(=O)[C@@]12O`: the Potency result in test [9] was “inactive”.

On to `COc1cc(C(CO)CO[C@@H]2O[C@H](CO)[C@@H](O)[C@H](O)[C@H]2O)ccc1O` (stereo not given in full), for which the Potency result in test [9] is “inactive”.

On to `CC(C)(OC1OC(CO)C(O)C(O)C1O)C1CCC(O)(CO)C2CC(=O)C(C)(O)C2C1` (stereo not given), for which the Potency entry in test [9] and in [2] was “inactive” in each case.

Take `O=C(CCCCC1CCCCC1)N1CCC(c2cnc[nH]2)CC1`: the Potency entry in test [9] and in [2] was “inactive” throughout.

For the molecule `CC(C)CC(=O)NCCn1cc(C(=O)O)c(=O)cc1C(O)c1ccccc1` (stereo not given), the Potency result in [9] is “inactive”.

Take `O=C(O)c1cccc(C(=O)CCC2OC(n3cnc4c(=O)[nH]cnc43)C(O)C2O)c1` (stereo not given): the Potency result in test [9] and in test [2] was “inactive” each time.

Consider `OCC1=C[C@@H](O)[C@@H]2C=CO[C@@H](O[C@@H]3O[C@H](CO)[C@@H](O)[C@H](O)[C@H]3O)[C@H]12`, for which the Potency result in [9] was “inactive”.

As for `C=CC(C)(CCC=C(C)C)O[C@@H]1O[C@H](CO)[C@@H](O)[C@H](O)[C@H]1O` (stereo not given in full), the Potency result in [9] and in [2] was “inactive” throughout.

Turning to `Cc1cn(C[C@H](N)C(=O)O)c(=O)n(Cc2ccsc2C(=O)O)c1=O`, the Potency entry in [9] and in [2] was “inactive” in each case.

In the case of `CC1C2=CC(=O)OC2(O)CC2C1C(O)CC1C(C)(CO)CCCC21C` (stereo not given), the Potency entry in test [9] and in test [2] was “inactive” throughout.

For the molecule `COc1ccc(CC(NC(C)=O)C(=O)O)cc1` (stereo not given), in [9], the Potency was 31.6 µM (active).

For `O=C(O)CCc1cc2ccoc2cc1O[C@@H]1O[C@H](CO)[C@@H](O)[C@H](O)[C@H]1O`, the Potency entry in test [9] and in test [2] was “inactive” each time.

Consider `O=C(O)c1ccncc1Nc1nn(CCN2CCC(F)(F)CC2)c2ccc(F)cc12`, for which the Potency entry in test [9] and in [2] was “inactive” each time.

`O=C(O)[C@H](Cc1ccccc1)Oc1ccc(-c2ccccc2)cc1`: the Potency in test [9] is 35.5 µM (active).

Regarding `OC[C@H]1O[C@@H](OC[C@H]2O[C@@H](OCc3ccccc3)[C@H](O)[C@@H](O)[C@@H]2O)[C@H](O)[C@@H](O)[C@@H]1O`, the Potency result in test [9] was “inactive”.

For `COc1cc(-c2ccc(O)cc2)c(OC)c(O)c1C1=CC(=O)OC1CC(=O)O` (stereo not given), the Potency result in test [9] and in test [2] was “inactive” in each case.

With `COc1c2cc(c(O)c1OC)CCCCC(O)CCc1ccc(O)c-2c1` (stereo not given), in [9], the Potency entry was “inactive”.

On to `CC(C)N(CCCNC(=O)Nc1ccc(C(C)(C)C)cc1)C[C@H]1O[C@@H](n2ccc3c(N)ncnc32)[C@H](O)[C@@H]1O`, for which the Potency entry in test [9] and in test [2] was “inactive” throughout.

With `COc1cc(Cc2cnc(N)nc2N)c(C(C)C)cc1OC`, the Potency result in test [9] is “inactive”.

For the molecule `CCOc1ccc(-c2nn3ncccc3c2-c2ccc(S(C)(=O)=O)cc2)cc1`, in [9], the Potency result was “inactive”.

In the case of `O=C(CC1CC(c2ccc(F)cc2F)=NO1)N1CCOCC1` (stereo not given), the Potency result in test [9] and in test [2] was “inactive” throughout.

As to `CC(=O)O[C@@H]1[C@H](O[C@@H]2O[C@H](CO)[C@@H](O)[C@H](O)[C@H]2O)[C@@H](O[C@@H]2O[C@@H](C)[C@H](O)[C@@H](O[C@@H]3O[C@H](CO)[C@@H](O)[C@H](O)[C@H]3O)[C@H]2O)[C@H](OC(=O)[C@]23CCC(C)(C)C[C@H]2C2=CCC4[C@@]5(C)C[C@H](O)[C@H](O[C@@H]6O[C@H](C(=O)O)[C@@H](O)[C@H](O)[C@H]6O)[C@@](C)(C(=O)O)C5CC[C@@]4(C)[C@]2(C)CC3)O[C@@H]1C` (stereo not given in full), in test [9], the activity change, negative = inhibition is 16.2% [at 19.1 µM].
